# Most compounds without a hit are left out; they make up all but 11% or so of the library.
# Tau fibril FP – inhibitors of human tau fibril formation; AID 1468; Potency, µM (highest dose often 57.7 µM), for inactives: top-dose activity, negative = inhibition, hits mostly inhibitors; 280,000 compounds, 0.39% hits; K18 P301L tau heparin fibrillization, Alexa594 FP, 6 h; P10636; note: potency is the fitted concentration of half-maximal effect; nearly all actives have a fitted effect of over 55% in size
# Target sequence (P10636 561-689 P618L limits assumed): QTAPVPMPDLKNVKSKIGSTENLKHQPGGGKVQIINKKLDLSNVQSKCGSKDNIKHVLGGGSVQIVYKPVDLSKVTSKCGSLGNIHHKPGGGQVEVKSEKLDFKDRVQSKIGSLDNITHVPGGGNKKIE
#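 Human K18 P301L fragment (15 uM unlabeled plus 0.24 uM Alexa 594-labeled) in 100 mM sodium acetate pH 7 with compound, aggregation induced by 20 uM heparin for 6 hr at 37 C. ThT (30 uM) added for 1 hr, then Alexa 594 FP read.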
# G9a block – blocks human histone lysine methyltransferase G9a; G9a H3K9 monomethylation, AlphaScreen, 2 h; AID 504332; Q96KQ7; 350,000 compounds, 8.8% hits; Potency, µM (top dose mostly 102 µM), without a hit: top-dose activity, negative = inhibition, most hits filed as inhibitors; note: potency is the fitted concentration of half-maximal effect; nearly all actives have a fitted effect of over 75% in size
# Target sequence (Q96KQ7 913-1193 limits assumed): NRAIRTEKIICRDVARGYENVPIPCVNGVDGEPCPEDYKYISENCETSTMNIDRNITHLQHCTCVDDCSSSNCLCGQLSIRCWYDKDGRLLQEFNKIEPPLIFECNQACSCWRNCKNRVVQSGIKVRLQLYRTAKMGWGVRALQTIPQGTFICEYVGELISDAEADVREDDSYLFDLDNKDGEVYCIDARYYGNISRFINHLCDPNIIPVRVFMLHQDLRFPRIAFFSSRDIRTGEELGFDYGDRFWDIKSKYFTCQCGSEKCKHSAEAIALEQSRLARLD
#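 G9a (20 nM) was preincubated 15 min with compound, then reacted 2 h at room temperature with 500 nM biotin-H3K9 peptide and 20 µM SAM. Monomethyl-H3K9 detected by AlphaScreen using anti-H3K9me1 antibody.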
# Tau fibril ThT – blocks human tau fibril formation measured by thioflavin T; P10636; recombinant tau K18 P301L, heparin-induced fibrillization, ThT fluorescence; Potency, µM (titrated, usually from 57.4 µM), inactives show at the highest dose activity, negative = inhibition, hits mostly inhibitors; 270,000 compounds, 2.1% hits; AID 1460; note: potency is the fitted concentration of half-maximal effect; nearly all actives have a fitted effect of over 55% in size
#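 In this qHTS, human K18 P301L tau is incubated with compound and heparin for 6 hr at 37 C, and Thioflavin T fluorescence then reports fibril load.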
# Sfp PPTase inh – blocks B. subtilis Sfp PPTase activity | Biochemical Sfp PPTase activity, qHTS | Potency, µM, for the others: largest response in the series, negative = inhibition, hits mostly inhibitors | 310,000 compounds, 3.5% hits;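 note: the enzyme is Sfp with the accession as filed and its product quenches rhodamine fluorescence; potency is the fitted concentration of half-maximal effect; 0% = enzyme reaction without inhibitor and -100% = no enzyme wells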
#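 Sfp 15 nM + cpd, 15 min RT; start w/ rhodamine-CoA 5 uM, BHQ-2-YbbR 12.5 uM (final); 50 mM Hepes pH 7.6, 10 mM MgCl2, 0.01% NP-40, 0.01% BSA; read 525/598 nm at 0 and 30 min.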
# Tau fluor counter – counter-screen for tau fibril formation inhibitors. tau K18 P301L Alexa594 fluorescence, heparin fibrillization. Potency, µM (highest dose often 57.7 µM), for the others: at the highest dose activity change, negative = decrease. 280,000 compounds, 0.93% hits; note: potency is the fitted concentration of half-maximal effect; nearly all actives have a fitted effect of over 55% in size
#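 Human tau K18 P301L (15 uM unlabeled, 0.24 uM Alexa 594-labeled) in 100 mM sodium acetate pH 7 with 20 uM heparin, 6 hr at 37 C. ThT 30 uM added, 1 hr ambient; Alexa 594 FP and total fluorescence read at 555/632 nm.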
# FBPA coupling cs – inhibits coupling enzyme system, counter-screen for aldolase hits; coupling enzyme system counterscreen, AmpLite Red fluorescence; activity change, negative = inhibition, % at 58.2 µM, hits read low; 290,000 compounds, 0.67% hits; AID 2472; in the data active = activity change below about -30%
#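 Counterscreen of the coupled detection system alone, without aldolase: glyceraldehyde-3-phosphate coupling enzymes plus AmpLite Red readout. Compounds at 57.5 uM final, 10 min RT preincubation, 20 min RT reaction, fluorescence 525/598 nm.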
# * = called active by the depositor; ? = inconclusive; / = not tested or not shown; [ ] = another dose, or the depositor's remark. Unless noted, calls come from the whole dose curve; as a rule, active = well fitted curve in the direction sought with a large enough effect; inconclusive = small, poorly fitted or top-dose-only effect, or another doubt; inactive = no such curve, though single readings can be large; an effect the other way counts as inactive or inconclusive. Unless noted, % is set by controls: 0 for no effect and ±100 for the full control effect.
SMILES,Tau fibril FP,G9a block,Tau fibril ThT,Sfp PPTase inh,Tau fluor counter,FBPA coupling cs
COc1ccc(-c2nc(CSCC(=O)N3CCC(C(N)=O)CC3)c(C)o2)cc1OC,-10.8%,44.7µM*,-9.5%,-29.7%,-8.0%,-0.3
COCCN(CCOC)S(=O)(=O)c1ccc(NC(=O)c2cnccn2)cc1,/,17.0%[59 µM],/,13.7%,/,0.7
Cc1ccc(CN=c2c([N+](=O)[O-])nn(-c3cccc(Cl)c3)n2O)cc1,?,39.8µM*,?,-9.3%,?,-1.9
CCOC(=O)CC(=O)CSc1nc2sc(C)cc2c(=O)n1Cc1ccco1,-6.1%,-18.7%[12.7 µM],-13.7%,0.1%,-13.2%,-0.5
COc1ccc(C(=O)CCC(=O)Nc2ccc(F)cc2F)cc1,-4.7%,-36.4%[59 µM],-5.0%,/,-1.2%,/
CC(=O)Oc1ccc(/C=C/C(=O)CC2OC(Oc3cc(OC(C)=O)c4c(c3)O[C@@H](c3ccc(OC(C)=O)cc3)CC4=O)C(OC(C)=O)C(OC(C)=O)C2OC(C)=O)cc1 (stereo partly drawn),0.9%,/,-1.1%,-9.9%,-1.6%,-0.9
O=C(C1CCCN(Cc2ccccc2[N+](=O)[O-])C1)N1CCCCC1 (stereo not drawn),/,10µM*,/,-28.5%,/,-0.8
CN(C)c1ccc(CNC(=O)C2CCN(Cc3cc4ccccc4n3Cc3ccccc3)CC2)cc1,8.1%,11.2µM*,-9.7%,/,-27.4%,/
O=[N+]([O-])c1cccc(N/N=C/c2cccc3ccccc23)c1,-2.1%,-17.2%[59 µM],?,-1.8%,8.91µM*[quencher],-5.6
Cc1cccc(NC(=O)c2sc3ncnc(N(C)C4CCCCC4)c3c2C)c1C,-0.9%,2.7%[59 µM],-8.6%,/,-1.8%,/
Cc1cccc(S(=O)(=O)c2cn(C)c3cc(N4CCN(c5ccc(F)cc5)CC4)c(F)cc3c2=O)c1,-1.7%,2.3%[59 µM],-2.6%,/,-4.3%,/
Cc1nc(Nc2ccc(Cl)cc2Cl)sc1C(=O)Nc1ccccc1,-15.6%,21.0%[59 µM],?,7.9%,?,-8.3
Cc1ccc(C(=O)c2sc3nsc(C)c3c2N)cc1,-2.9%,?,5.6%,-6.1%,-2.2%,5.7
Cc1c(C(=O)OCC(=O)Nc2ccc3c(c2)OCO3)cccc1[N+](=O)[O-],0.0%,9.7%[59 µM],?,9.1%,?,-0.2
Cc1cccc(NC(=S)Nn2cnnc2)c1C,5.2%,/,1.5%,10µM*,4.0%,-0.3
Cn1c(=O)[nH]c(=O)c2c1nc(N1CCN(c3cccc(Cl)c3)CC1)n2CCCc1ccccc1,1.7%,17.8µM*,-3.7%,8.5%,1.1%,7.4
O=C(CCCCl)NC(=S)Nc1ccc(CN2CCOCC2)cc1,-6.8%,50.1µM*,-12.2%,-7.4%,-7.3%,1.2
CN1C(=O)c2ccccc2Sc2ccc(NC(=O)NC3CC3)cc21,-1.1%,19.5%[59 µM],-19.3%,5.3%,-22.0%,11.2
Cc1ccc(-c2cc(-c3ccc4c(c3)OCO4)c(C#N)c(N)n2)o1,-9.0%,?,?,10µM*,?,0.6
Cn1cnc2cc(NC(=O)c3ccco3)ccc21,-1.8%,-22.5%[12.7 µM],-14.0%,16.5%,-4.1%,0.6
O=C(Nc1ccc(OC(F)(F)F)cc1)c1cnccn1,/,/,/,6.9%,/,0.1
Cn1cnc2c(ncn2[C@@H]2O[C@H](CO)[C@@H](O)[C@H]2O)c1=N,-1.0%,34.6%[59 µM],5.0%,22.1%,6.8%,/
Cc1cc(C)cc(OCC(=O)Nc2ccc(N3CCCCC3)cc2)c1,/,-5.2%[2.33 µM],/,/,/,/
O=C(CSc1nc2ccccc2s1)Nc1ccc(N2CCOCC2)c(Cl)c1,11.1%,7.08µM*,?,-11.3%,?,-0.8
COc1cccc(N2CCN(C(=O)c3oc4ccccc4c3NC(=O)CCc3cc(OC)no3)CC2)c1,/,56.2µM*,/,-3.4%,/,/
SMILES,Tau fibril FP,G9a block,Tau fibril ThT,Sfp PPTase inh,Tau fluor counter,FBPA coupling cs
COC(=O)c1ccc(CSc2nc3ccccc3c(=O)n2Cc2ccco2)o1,-1.3%,39.8µM*,-5.4%,15.8%,-18.0%,-0.6
Cc1nc(C)n(CCNS(=O)(=O)c2ccc(C)c(C)c2)n1,/,9.8%,/,8.0%,/,-1.1
COc1ccc(/C=N/N2CCN(Cc3ccccc3)CC2)cc1,/,-9.5%[59 µM],/,-3.9%,/,0.5
CSCCC1COC(c2cccs2)=N1 (stereo not drawn),-4.6%,0.891µM*,11.5%,2.9%,2.5%,1.8
CCOC(=O)c1ccc(S(=O)(=O)NNC(=O)COc2cccc(C)c2)cc1,-1.3%,-18.7%[59 µM],-0.2%,18.2%,0.8%,4.5
COc1ccc(CCNC(=O)CSCc2nc(-c3cccc(C)c3)oc2C)cc1OC,2.5%,?,-14.4%,/,-6.2%,/
Cc1cc(NS(=O)(=O)c2ccc(Nc3nc(-c4sc(NC(=O)c5ccccc5)nc4C)cs3)cc2)no1,10.6%,?,20µM*,?,15.8µM*[quencher],12.3
COC(=O)c1ccccc1NC(=O)N1CCN(c2ccc(OC)cc2)CC1,0.5%,39.8µM*,?,11.4%,-26.3%,2.3
CC1(C)CC(=O)C(C(c2ccncc2)C2C(=O)CC(C)(C)CC2=O)C(=O)C1,-9.8%,50.1µM*,?,4.1%,-11.9%,1.0
O=C(c1ccc2c(c1)CCN2S(=O)(=O)c1ccc(Cl)cc1)N1CCN(c2ccccc2)CC1,5.2%,?,-9.5%,/,-13.2%,/
NC(=S)n1[nH]c(-c2ccc([N+](=O)[O-])cc2)c(N=Nc2cccc([N+](=O)[O-])c2)c1=O,-9.8%,11.2µM*,11.2µM*,-41.4%,?,4.5
C=CCc1cc(Cl)ccc1OCCN1CC(C)OC(C)C1 (stereo not drawn),0.7%,4.47µM*,-11.2%,-24.2%,-15.5%,0.1
O=C(c1cnccn1)N1CCC[C@@]2(CCN(Cc3ccccc3)C2)C1,/,-1.3%[12.7 µM],/,17.3%,/,0.1
CCC(C)N1CCN(S(=O)(=O)c2ccc(NC(C)=O)cc2)CC1 (stereo not drawn),-10.5%,20µM*,-11.5%,-8.2%,-11.2%,5.8
COc1cc(OC)c2ccc(=O)oc2c1C(CCN1CCN(c2ccccc2)CC1)c1ccc(N(C)C)cc1 (stereo not drawn),13.6%,-137.6%[59 µM],?,13.6%,?,-1.6
CCN(CC)c1ccc(N=CN2CCOCC2)cc1,/,11.2µM*,/,4.1%,/,-1.4
COc1ccc(-c2c(C#Cc3ccsc3)c3ccccc3n2C)cc1,/,31.6µM*,/,-13.8%,/,-1.5
CNc1cc([N+](=O)[O-])ccc1OCc1ccccc1,-3.5%,66.3%,11.2µM*,-7.7%,?,-12.1
COc1cc2[nH]c(=O)n(Cc3ccc(C(=O)N4CCN(c5cccc(C)c5C)CC4)cc3)c(=O)c2cc1OC,?,-27.9%[59 µM],?,/,?,/
O=c1[nH]c2cc3c(cc2cc1CN(Cc1cccnc1)C(=S)NCc1ccco1)OCO3,?,10µM*,?,39.8µM*,-28.2%,0.8

# High-throughput results (PubChem)
